Screening data (PubChem)
PvdQ acylase = P. aeruginosa PvdQ acylase inhibition | purified PvdQ acylase, fluorescence plate reader | inhibition, % at 10 µM | hit rate 0.063% among 340,000 | AID 488965; in the data active = inhibition above about 30%, passing the limit was not always enough;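 also: 0% = vehicle neutral wells and 100% = reference inhibitor wells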
DENV2 CPE rescue = DENV2-induced cell death inhibition; DENV2-infected cells, cytopathic effect rescue, plate reader; CPE inhibition, % at 9.99 µM; hit rate 1.7% among 350,000; AID 651640; in the data active = CPE inhibition above about 20%, passing the limit was not always enough; tested in BHK-21 cells;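 also: 0% = median of neutral control wells and 100% = median of positive control wells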
PGC1a acetyl inh = PGC1a acetylation modulation, inhibitor mode | AID 651687 | U2OS PGC1a acetylation, AlphaScreen anti-acetyl-lysine; with virally co-expressed GCN5 acetyltransferase | hit rate 0.17% among 350,000 | inhibition, % at 15.6 µM;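 active = every replicate shows inhibition of at least 40%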;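 also: 0% = neutral control wells and 100% = positive control wells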
miR-122 sensor = miR-122 inhibition in Huh7 cells; Huh7 miR-122 Renilla luciferase sensor, 48 h; neutral wells = 0, positive control = 100; activation (reporter increase), % at 12.5 µM; hit rate 0.3% among 340,000;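 active = mean replicate activation score at least 90 and every replicate individually at or above 90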;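 also: higher luciferase means less miR-122 activity so hits act as miR-122 inhibitors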
C2C12 statin = suppressors of simvastatin-induced myotoxicity in C2C12 myotubes; hit rate 0.78% among 330,000; ATP luminescence, 48 h; scaled: DMSO 0, geranylgeraniol control 100; rescue of ATP level, % at 7.49 µM;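 active = mean ATP rescue above about 67%, or every replicate alone reaching that limit, limit read from the data, passing the limit was not always enough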;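 also: myotubes were challenged with 10 µM simvastatin during compound exposure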
* = called active by the depositor; [ ] = another dose, or the depositor's remark. An excerpt weighted towards active compounds, which were near 2.2% of everything screened.

`Cc1ccc(NC(=O)Cc2cn(C)c3ccccc23)cc1F` gave PvdQ acylase 10, DENV2 CPE rescue 3, miR-122 sensor 321* and C2C12 statin 11.
`COc1ccc(S(=O)(=O)N(C)C[C@H]2OCCCC[C@@H](C)Oc3ccc(NS(C)(=O)=O)cc3C(=O)N([C@@H](C)CO)C[C@@H]2C)cc1` gave DENV2 CPE rescue 22*, PGC1a acetyl inh -25 and miR-122 sensor 15[16.7 µM].
Screening O=C(C[C@@H]1CC[C@@H](NC(=O)Nc2ccc(F)cc2)[C@@H](CO)O1)NCc1cccc(F)c1 returned DENV2 CPE rescue 1, PGC1a acetyl inh -8 and C2C12 statin 2.
O=C(Nc1cc(F)ccc1F)N1CC(=O)N2[C@H](C1)[C@@H](c1ccc(C#CC3CCCC3)cc1)[C@@H]2CO was read as DENV2 CPE rescue 4.
CN(C)CC(=O)N1CC[C@@H]2[C@H]1c1cc(-c3ccccc3)ccc1N(C)[C@H]2CO was read as DENV2 CPE rescue -9, PGC1a acetyl inh 0, miR-122 sensor 1[16.7 µM] and C2C12 statin -16.
For O=c1c2cnn(-c3ccc(F)cc3)c2ncn1Cc1ccccc1 the results were PvdQ acylase -4, PGC1a acetyl inh 0, miR-122 sensor -5 and C2C12 statin 158*.
C[C@H]1CN([C@@H](C)CO)C(=O)c2cccc(NC(=O)c3cnccn3)c2O[C@H]1CN(C)Cc1ccc(C(F)(F)F)cc1 was read as DENV2 CPE rescue 1, PGC1a acetyl inh 20, miR-122 sensor 16[16.7 µM] and C2C12 statin 6.
`CCNS(=O)(=O)c1ccc(Br)c(C(=O)OC(C)C(=O)NCC2CCCCC2)c1` (centres undefined) gave PvdQ acylase 6, DENV2 CPE rescue 43*, PGC1a acetyl inh 2, miR-122 sensor -2 and C2C12 statin 1.
For C[C@H](CO)N1C[C@H](C)[C@H](CN(C)Cc2ccc(C(F)(F)F)cc2)OCc2cnnn2CCCC1=O the results were DENV2 CPE rescue -1, PGC1a acetyl inh 9, miR-122 sensor -2[16.7 µM] and C2C12 statin 9.
Screening CC(=O)Nc1ccc(S(=O)(=O)NCCc2ccc(S(N)(=O)=O)cc2)cc1 returned PvdQ acylase -2, PGC1a acetyl inh 9, miR-122 sensor 226* and C2C12 statin 0.
Screening O=C(Nc1ccc(S(=O)(=O)NCCc2ccccc2)cc1)c1ccco1 returned PvdQ acylase -4, PGC1a acetyl inh -5, miR-122 sensor 365* and C2C12 statin 33.
`CCCC#Cc1ccc2c(c1)[C@@H]1[C@@H](CCN1S(=O)(=O)c1ccccc1C)[C@@H](CO)N2` gave DENV2 CPE rescue 66*.
For Cc1cccc(S(=O)(=O)N2C[C@H]3[C@@H](c4ccccc42)[C@@H](CO)N3Cc2cccnc2)c1 the results were DENV2 CPE rescue 27*, PGC1a acetyl inh 2, miR-122 sensor -4[16.7 µM] and C2C12 statin -30.
C[C@H]1CCCCO[C@@H](CN(C)C(=O)Nc2ccccc2)[C@@H](C)CN([C@@H](C)CO)C(=O)c2cc(NC(=O)Nc3ccc(C(F)(F)F)cc3)ccc2O1 was read as DENV2 CPE rescue 36* and PGC1a acetyl inh -2.
For Cc1cccc(OCCCC(=O)Nc2ccccc2C(F)(F)F)c1 the results were PvdQ acylase -4, PGC1a acetyl inh 5, miR-122 sensor 2 and C2C12 statin 97*.
`C[C@H]1CN([C@@H](C)CO)C(=O)Cc2cc(NC(=O)c3ccncc3)ccc2O[C@H]1CN(C)Cc1ccc(C(F)(F)F)cc1` gave DENV2 CPE rescue 12, PGC1a acetyl inh 3, miR-122 sensor 22[16.7 µM] and C2C12 statin 53.
For CCOc1cc2[nH]c(=S)n(CCOC)c(=O)c2cc1OCC the results were PvdQ acylase -16, PGC1a acetyl inh -6, miR-122 sensor 0 and C2C12 statin 111*.
Cc1ccc(-c2cnc3c(c2)C(=O)N([C@H](C)CO)C[C@@H](C)[C@@H](CN(C)C(=O)Cc2ccncc2)O3)cc1 was read as DENV2 CPE rescue 1, PGC1a acetyl inh -1, miR-122 sensor -5[16.7 µM] and C2C12 statin -1.
For COc1ccc(NC(=O)N(C)C[C@@H]2OCc3ccccc3-c3c(n(C)c4ccccc34)C(=O)N([C@H](C)CO)C[C@@H]2C)cc1 the results were DENV2 CPE rescue 7 and PGC1a acetyl inh -5.
COC(=O)[C@]12CCCCC=C1N(CCC1=CCCCC1)C(=O)[C@H](CC(=O)NCCc1ccccc1OC)C2 was read as DENV2 CPE rescue 4.
`Cc1ccc(S(=O)(=O)Nc2ccc3c(c2)C(=O)N([C@H](C)CO)C[C@@H](C)[C@@H](CN(C)Cc2ccncc2)OCCCC[C@H](C)O3)cc1` gave DENV2 CPE rescue 2, PGC1a acetyl inh -7 and miR-122 sensor -2[16.7 µM].
